Where “and” joins values, the source holds several entries; their conditions need not be identical. Equal entries are not always repeated. In all, about 190,000 compounds went through this assay and about 6,900 (3.6%) were called active. The full list was thinned out, with actives kept by preference. A number with no mark means an inactive call. Rule as the data show it: active = inhibition above about 50%; inactive = the rest.
biological target: Huntingtin (Homo sapiens) (UniProt P42858); assay: mutant huntingtin-calmodulin interaction inhibitors – biochemical, AlphaScreen, primary screen (AID 1671202); settings: AlphaScreen His-mHTT/GST-CaM binding, luminescence; at 15 µM, hits give high values;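 as to inhibition: 0% = both proteins with DMSO and 100% = one protein alone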
Sequence (P42858 whole entry, looked up, stated change not applied): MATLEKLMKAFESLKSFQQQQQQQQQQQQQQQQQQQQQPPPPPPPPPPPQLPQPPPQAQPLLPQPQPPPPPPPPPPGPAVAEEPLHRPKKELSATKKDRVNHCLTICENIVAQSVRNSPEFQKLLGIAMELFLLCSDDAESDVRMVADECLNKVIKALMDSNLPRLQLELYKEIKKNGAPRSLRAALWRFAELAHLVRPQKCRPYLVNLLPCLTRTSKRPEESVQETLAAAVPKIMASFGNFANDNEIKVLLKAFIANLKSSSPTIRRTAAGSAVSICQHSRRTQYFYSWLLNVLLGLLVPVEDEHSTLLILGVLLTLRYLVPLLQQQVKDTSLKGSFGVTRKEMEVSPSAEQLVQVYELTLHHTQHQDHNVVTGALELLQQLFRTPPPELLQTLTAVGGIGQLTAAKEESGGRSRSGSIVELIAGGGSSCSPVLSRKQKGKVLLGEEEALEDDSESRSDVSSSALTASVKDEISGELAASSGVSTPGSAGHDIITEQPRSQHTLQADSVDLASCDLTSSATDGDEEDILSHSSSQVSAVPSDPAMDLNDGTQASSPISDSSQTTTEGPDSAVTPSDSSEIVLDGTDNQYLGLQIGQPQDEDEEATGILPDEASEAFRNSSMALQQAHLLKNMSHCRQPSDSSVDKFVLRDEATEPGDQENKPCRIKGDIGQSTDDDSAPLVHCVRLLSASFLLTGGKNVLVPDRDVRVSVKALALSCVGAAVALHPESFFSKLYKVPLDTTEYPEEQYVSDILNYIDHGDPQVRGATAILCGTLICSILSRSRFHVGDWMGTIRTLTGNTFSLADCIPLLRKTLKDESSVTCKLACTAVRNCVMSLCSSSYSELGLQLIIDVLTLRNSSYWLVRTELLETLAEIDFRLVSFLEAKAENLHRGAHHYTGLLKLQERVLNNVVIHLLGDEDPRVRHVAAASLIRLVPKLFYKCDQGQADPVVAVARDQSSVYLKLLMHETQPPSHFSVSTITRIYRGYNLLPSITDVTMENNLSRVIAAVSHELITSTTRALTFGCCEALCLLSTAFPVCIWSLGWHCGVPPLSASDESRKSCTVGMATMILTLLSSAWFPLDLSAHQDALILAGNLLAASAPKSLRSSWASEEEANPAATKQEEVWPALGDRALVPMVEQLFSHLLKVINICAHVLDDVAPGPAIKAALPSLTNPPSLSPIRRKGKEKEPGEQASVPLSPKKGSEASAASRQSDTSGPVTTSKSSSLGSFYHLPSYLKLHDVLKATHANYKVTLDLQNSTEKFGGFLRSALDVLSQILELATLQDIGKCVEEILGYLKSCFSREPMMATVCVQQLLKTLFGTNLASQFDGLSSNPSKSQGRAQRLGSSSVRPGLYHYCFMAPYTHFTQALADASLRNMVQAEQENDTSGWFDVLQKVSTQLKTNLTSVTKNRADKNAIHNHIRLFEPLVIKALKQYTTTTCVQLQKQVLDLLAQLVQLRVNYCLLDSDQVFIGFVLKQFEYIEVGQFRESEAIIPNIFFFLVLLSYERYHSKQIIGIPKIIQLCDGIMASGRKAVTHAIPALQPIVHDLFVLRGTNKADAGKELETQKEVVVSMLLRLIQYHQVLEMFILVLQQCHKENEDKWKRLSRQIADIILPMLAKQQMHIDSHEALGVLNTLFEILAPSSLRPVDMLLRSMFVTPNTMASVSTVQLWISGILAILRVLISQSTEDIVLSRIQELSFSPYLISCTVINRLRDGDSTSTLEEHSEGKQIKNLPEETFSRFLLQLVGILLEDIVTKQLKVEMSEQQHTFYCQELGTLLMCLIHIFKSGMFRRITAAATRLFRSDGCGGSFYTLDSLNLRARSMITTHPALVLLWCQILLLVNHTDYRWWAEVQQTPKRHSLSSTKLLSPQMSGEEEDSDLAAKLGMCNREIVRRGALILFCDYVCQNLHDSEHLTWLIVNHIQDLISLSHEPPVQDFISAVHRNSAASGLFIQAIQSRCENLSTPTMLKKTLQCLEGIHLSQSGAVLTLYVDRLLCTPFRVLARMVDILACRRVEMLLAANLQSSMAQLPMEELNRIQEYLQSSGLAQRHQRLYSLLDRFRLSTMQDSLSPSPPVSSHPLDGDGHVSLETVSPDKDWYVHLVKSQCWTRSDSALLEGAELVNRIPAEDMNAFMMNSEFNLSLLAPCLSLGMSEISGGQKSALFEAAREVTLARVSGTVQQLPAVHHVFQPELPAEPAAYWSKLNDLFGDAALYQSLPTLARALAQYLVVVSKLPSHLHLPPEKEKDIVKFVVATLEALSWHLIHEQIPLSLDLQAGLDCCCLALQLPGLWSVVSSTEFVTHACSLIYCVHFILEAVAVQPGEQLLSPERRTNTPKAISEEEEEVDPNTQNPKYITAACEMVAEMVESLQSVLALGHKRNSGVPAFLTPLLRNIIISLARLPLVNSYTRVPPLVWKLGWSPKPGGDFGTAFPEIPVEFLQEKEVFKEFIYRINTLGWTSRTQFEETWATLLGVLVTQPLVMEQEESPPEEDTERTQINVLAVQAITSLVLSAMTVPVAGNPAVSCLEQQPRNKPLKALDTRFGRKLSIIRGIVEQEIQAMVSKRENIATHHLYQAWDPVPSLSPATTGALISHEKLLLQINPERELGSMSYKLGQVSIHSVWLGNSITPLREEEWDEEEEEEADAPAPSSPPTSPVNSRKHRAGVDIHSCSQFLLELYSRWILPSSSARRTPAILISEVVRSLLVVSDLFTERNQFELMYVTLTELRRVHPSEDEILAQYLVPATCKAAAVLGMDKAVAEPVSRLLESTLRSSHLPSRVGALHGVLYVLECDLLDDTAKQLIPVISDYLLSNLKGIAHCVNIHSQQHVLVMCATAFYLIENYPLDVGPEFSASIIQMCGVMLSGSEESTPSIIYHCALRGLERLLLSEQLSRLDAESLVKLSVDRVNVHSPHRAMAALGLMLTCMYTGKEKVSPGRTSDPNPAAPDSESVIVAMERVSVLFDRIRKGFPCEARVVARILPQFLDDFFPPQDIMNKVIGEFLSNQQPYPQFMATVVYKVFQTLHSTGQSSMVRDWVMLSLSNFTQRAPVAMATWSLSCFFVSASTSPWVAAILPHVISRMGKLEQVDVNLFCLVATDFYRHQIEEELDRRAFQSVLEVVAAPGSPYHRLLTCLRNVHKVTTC

| Compound | inhibition |
| --- | --- |
| COc1cccc(C(=O)N2CCC(c3nnc(C(F)(F)F)o3)CC2)c1OC | -7.5% |
| CC(=O)Nc1nc(C)c(-c2csc(Nc3ccc(S(N)(=O)=O)cc3)n2)s1 | 52.1% (active) |
| COc1ccc(C=C2Oc3c(ccc(O)c3CN3CCN(C)CC3)C2=O)cc1OC | 6.2% |
| N#Cc1c(-c2ccco2)cc(C2CC2)nc1SCc1ccccc1 | -5% |
| O=C(c1cnc(-c2ccccc2)nc1N1CCSCC1)N1CCCCC1 | 18.3% |
| CCOc1ccccc1C(=O)NCc1ccc2c(c1)cc(C)n2C | 38.2% |
| COc1ccc(NCc2ccc(OC)c(C)c2)cc1 | 52% (active) |
| COc1cccc(C=C2Oc3cc(OCC(=O)NN)ccc3C2=O)c1OC | 4.1% |
| COc1ccc(CNC(=O)CC2CCN(C(=O)c3[nH]c(C)c(C)c3C)CC2)cc1 | 11.4% |
| COc1cccc(CNC(=O)N2CCCC3(C2)Nc2cccnc2NC3=NC2CCCC2)c1 (stereo not given) | 1.31% |
| Cc1nc(NC(=O)c2ccoc2C)sc1C | 10% |
| O=C(Nc1cccc(NC(=O)c2ccccc2[N+](=O)[O-])c1)c1ccccc1Cl | 5% |
| COC(=O)c1ccccc1NC(=O)N1CCc2[nH]cnc2C1c1ccncc1 (stereo not given) | 7.22% |
| COc1ccccc1Oc1ncnc2scc(-c3ccc(F)cc3)c12 | -1% |
| Cn1nc(-c2nc(Cc3ccccc3)no2)c2c1CCN(C(=O)c1ccccc1Cl)C2 | 6.74% |
| Clc1ccccc1C1CC(c2ccccc2)n2ncnc2N1 (stereo not given) | 3.6% |
| COC(=O)c1ccc(Cl)cc1NC(=O)N1CCOc2ccccc21 | -2.93% |
| Cc1cccc(-n2nc3c(c2NC(=O)c2ccc(Br)o2)CSC3)c1C | 24% |
| CCN(CC)CCNC(=O)C1CCN(c2nnc3ccccn23)CC1 | 5.6% |
| Cc1ccc(C(NC(=O)Cc2ccccc2)c2ccc3cccnc3c2O)cc1 (stereo not given) | 100% (active) |
| CCSc1nc2ccccc2c(=O)n1C | -11.7% |
| CCc1nn(-c2ccc(F)cc2)c(CC)c1C(=O)N1CCN(C)CC1 | 9.8% |
| Cn1c(C(=O)NCc2ccco2)cc2c1CCN(Cc1ccc(F)cc1)C2 | 40.4% |
| CC1C(=O)N(c2ccccc2-c2ccccc2)CCN1C(=O)C1CCCC1 (stereo not given) | 3.1% |

| Compound | inhibition |
| --- | --- |
| O=C(NC(C(=O)N1CCCCC1)C12CC3CC(CC(C3)C1)C2)c1ccc(F)cc1 (stereo not given) | 2.5% |
| CCc1nc2c(NC(=O)Nc3cccc(C)c3)cccn2n1 | -3.6% |
| COCC(=O)N1CCCN(c2nc3c(s2)c(C)nn3-c2ccc(C)cc2)CC1 | 45.2% |
| O=C(NCc1ccc(Cl)cc1)c1ccc2ncnc(N3CCOCC3)c2c1 | -1.3% |
| COc1cc(C(=O)Nc2cccc3nsnc23)cc(OC)c1OC | -8.5% |
| COc1ccccc1-c1nc(C2CCN(C(=O)C3COc4ccccc4O3)CC2)no1 (stereo not given) | 34.9% |
| COc1ccc(C(=O)Sc2nc(C)cc(C)n2)cc1 | 98% (active) |
| O=C(O)COc1ccccc1C(c1c[nH]c2ccccc12)c1c[nH]c2ccccc12 | 88.9% (active) |
| COc1ccc(C2=N/C(=C\c3cccc([N+](=O)[O-])c3)C(=O)O2)c(Br)c1 | 3% |
| CCCCCCN1C[C@@H](O)[C@H](n2cc(COC(=O)c3ccccc3)nn2)C[C@@H]1c1ccc(Cl)cc1 | -4.7% |
| CC(C(=O)Nc1ccc(Cl)c(C(F)(F)F)c1)N1C(=O)c2ccccc2C1=O (stereo not given) | 24% |
| Cn1cccc1/C=N/NC(=O)CCCCCCC(=O)N/N=C/c1cccn1C | inactive |
| O=C(CN1C(=O)C(c2ccccc2)=NC12CCCCC2)Nc1ccc(Cl)cc1 | 50.9% (active) |
| O=S(=O)(c1ccccc1)c1cccs1 | -6.17% |
| CCOc1cc(/C=C2\C(=O)NC(=O)N(c3ccc(Br)cc3)C2=O)ccc1O | 5% |
| Cc1ccc(C2=NC3(CCCCC3)N(CC(=O)Nc3cccc(C)c3)C2=O)cc1 | 0.12% |
| Cc1ccc(NC(=O)CC2COc3ccccc3NC2=O)cc1C (stereo not given) | -3.7% |
| COc1cc2c(-c3ccccc3)c(C)oc2cc1CN1CCN(c2ncccn2)CC1 | 62.2% (active) |
| CC(C)CC(=O)N1CCc2ccccc2C1 | -9.1% |
| CCCCN1CC(C)(C)[C@H](CC(=O)Nc2ccc(Br)cc2)C1=O | -13.5% |
| CCN1/C(=C2\N=C(c3ccccc3)OC2=O)C=Cc2ccccc21 | 39% |
| CC(=O)c1ccc(OCC(O)CNC2CCCC2)cc1 (stereo not given) | -0.4% |
| CCN(CC)C(=O)C1CCN(c2nc3ccc(-c4ccc(OC)cc4)nc3s2)CC1 | 66.8% (active) |
| CSc1ccc(N2CC(c3nnc(NC(=O)Cc4ccccc4C)o3)CC2=O)cc1 (stereo not given) | 68.1% (active) |

| Compound | inhibition |
| --- | --- |
| CCCNc1cc(N2CCCC(CCC(=O)Nc3ccc4c(c3)OCCO4)C2)ncn1 (stereo not given) | 62.5% (active) |
| CC(C)c1c(C2CCN(C(=O)c3cccc(F)c3)CC2)noc1N | -1.9% |
| Cc1c(C)n(Cc2ccccc2)c2ccc(C(=O)N3CCN(C(=O)c4ccccc4)CC3)cc12 | 99% (active) |
| CCOc1ccc2nc(NC(=O)c3ccc(OC)cc3)sc2c1 | -5% |
| COc1ccc(-c2ccc3nc(N4CCC(C(N)=O)CC4)sc3n2)cc1 | 27% |
| COc1ccc2c(c1)C1=NN(C(C)=O)C(c3cccc([N+](=O)[O-])c3)C1CC2 (stereo not given) | 3% |
| Cc1cc(Nc2ccccc2)nc(N)n1 | 0.7% |
| COc1cccc(OC)c1C(=O)Nc1sc2c(c1C(N)=O)CCCC2 | 25.3% |
| Cc1cc(C)cc(C(=O)N2CCC(COc3ccccc3C(=O)NC3CC3)CC2)c1 | 9.35% |
| COc1cc(OC)c(OC)cc1CN1CCN(c2ccccc2F)CC1 | 6.5% |
| CCOc1ccc(CN2C(=O)CCC2(C)C(=O)NC2CCCC2)cc1OC (stereo not given) | 16% |
| CCCN(CCC)CCCNC(=O)CSc1nc2nc(C)c(Cc3ccccc3)c(C)n2n1 | 7% |
| O=C(Nc1ccc(Cn2cncn2)cc1)c1ccc(Cl)cc1 | 17.8% |
| NNc1ncnc2sc3c(c12)CCCC3 | 100% (active) |
| C[C@H]1CCC(=O)N([C@H](CSc2ccccc2)Cc2ccccc2)CC1 | -8.3% |
| CCCc1cc2c(=O)c(-c3ccc4c(c3)OCO4)c(CC)oc2cc1OC(=O)CC | -12.9% |
| COc1cccc(-c2nc(C3CCN(S(=O)(=O)c4ccccc4F)CC3)no2)c1 | -3.26% |
| O=C1NC(c2ccncc2)Nc2sc3c(c21)CCCC3 (stereo not given) | 16% |
| Cc1cccc(-n2nc3c(c2NC(=O)c2c(F)cccc2F)CSC3)c1C | 5% |
| Cc1cc(C)n(CC(=O)N2CCCC3(C2)Nc2cccnc2NC3=NC2CCCC2)n1 (stereo not given) | -1.34% |
| CCC(Sc1nc2n[nH]c(C)c2c(=N)n1-c1ccc(OC)cc1)C(=O)Nc1ccccc1OC (stereo not given) | 30% |
| Cc1cc2c(cc1C)NC(c1ccc(Cl)s1)C1=C(CC(C)(C)CC1=O)N2 (stereo not given) | 51% (active) |
| O=C(Cc1csc(NC(=O)C2CCCC2)n1)Nc1ccc2c(c1)Cc1ccccc1-2 | -7.6% |
| COc1cc(OC)cc(C(=O)Nc2nc(C)c(C)s2)c1 | 9.5% |

| Compound | inhibition |
| --- | --- |
| O=C(Nc1nnc(Cc2cccs2)o1)c1ccc(Cl)cc1Cl | 6% |
| COc1ccc(OCCCC(=O)Nc2ccccc2)cc1 | -9.6% |
| Cc1[nH]c2ccccc2c1C(NS(=O)(=O)c1ccccc1)C(Cl)(Cl)Cl (stereo not given) | 30% |
| CCCN1CCn2cc(C(=O)N3CCN(c4ccccc4)CC3)nc2C1 | 63% (active) |
| O=C(C1CC1)N1N=C(c2ccc(Br)cc2)CC1(O)C(F)(F)F (stereo not given) | -4% |
| O=C(C1CCN(S(=O)(=O)c2ccc3[nH]c4c(c3c2)CCCCC4)CC1)N1CCCC1 | 56.3% (active) |
| CCOC(CNC(=O)c1ccc2c(c1)nc(C)n2-c1cc(Cl)ccc1OC)OCC | 52% (active) |
| CC1CCCN(c2ccc(-c3noc(CN(C)C4CCCCC4)n3)cn2)C1 (stereo not given) | 10% |
| CCC(=O)Oc1ccc2c(C)c(-c3ccccc3)c(=O)oc2c1 | -4.1% |
| CCOc1cccc2c1OC1(CCCCC1)N1N=C(c3cccnc3)CC21 (stereo not given) | 27% |
| Cc1ccc(CNC(=O)C2(C)CCCN(S(=O)(=O)c3cc(C)c(C)cc3C)C2)cc1 (stereo not given) | 52.3% (active) |
| COc1cccc(/C=C2\SC(=N)N(c3ccc(F)cc3)C2=O)c1 | 3% |
| COc1ccc(C2CC(=O)C3=C(C2)Nc2ccccc2NC3c2cc(F)ccc2F)cc1 (stereo not given) | 23% |
| Cc1ccc(C(=O)Nc2ccc(-n3cnnn3)c(C)c2)cc1 | -6.6% |
| CCOc1ccccc1NC(=O)c1nn(-c2ccccc2OC)c(=O)c2ccccc12 | -4% |
| O[C@@H]1C[C@H](c2ccccc2)N(Cc2cccs2)C[C@H]1n1cc(C2CC2)nn1 | 19.2% |
| N#Cc1ccc(C2Oc3ccccc3C3CC(c4ccccc4)=NN32)cc1 (stereo not given) | 14% and 1.44% |
| OCCNc1ncnc2sc3c(c12)CCCCC3 | 1.3% |
| Cc1ccc(CNC(=O)C2CC(=O)N(C3CCCCC3)C2)cc1 (stereo not given) | 2.18% |
| Cc1nn2c(=O)/c(=C/c3ccc(-c4ccc(F)cc4)o3)sc2nc1=O | -2% |
| CCN(CC)S(=O)(=O)c1ccc2oc(C(=O)NCC3CCCO3)c(C)c2c1 (stereo not given) | 6% |
| O=C(Cc1ccc2c(c1)OCO2)N1CCC(Oc2nc3ccccc3s2)CC1 | 61.1% (active) |
| O=C(CCS(=O)(=O)c1ccc(Br)s1)Nc1ccc(F)cc1 | -1% |

Source: PubChem BioAssay AID1671202 (University of Kansas High Throughput Screening Laboratory, 2021)
